Test results: PubChem BioAssay AID1159580 (chemical genetic matrix, 2015)
Values joined by “and” are separate entries in the source; they are usually repeats but may differ in a detail not shown here. Equal values may be shown once. The campaign covered roughly 5,500 compounds. About 2,000 (36%) were called active. Not shown: some 18% with an inconclusive outcome. Rule as the data show it: active = normalized growth mostly below about 0.91 (no sharp cut-off); inconclusive = no clear call, values can overlap the other calls; inactive = mostly above about 0.92. The list shows a part of the results.

Experiment: chemical genetic growth profiling, strain panel (AID 1159580);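 also: tested at 20 µM; growth read once vehicle control cultures reached saturation at 30 °C; 1 = growth at the plate median or of vehicle wells; lower values mean less growth of the strain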
Conditions: S. cerevisiae deletion strains, growth OD
[1] = locus YHR030C, strain SLT2, stronger effect = lower value
[2] = locus YHR079C, strain IRE1, stronger effect = lower value
[3] = locus YJL095W, strain BCK1, stronger effect = lower value
[4] = locus YJR066W, strain TOR1, stronger effect = lower value
[5] = locus YLR113W, strain HOG1, stronger effect = lower value
[6] = locus YNL183C, strain NPR1, stronger effect = lower value
[7] = locus YOR231W, strain MKK1, stronger effect = lower value
[8] = locus YPL256C, strain CLN2, stronger effect = lower value

Measured: normalized growth

CC/C=C\C/C=C\C/C=C\C/C=C\C/C=C\CCCC(=O)OCC
inactive: [1] 0.979 | [2] 0.924 | [3] 0.945 | [4] 0.94 | [5] 0.902 | [6] 0.927 | [7] 0.949 | [8] 0.897

O=C(O)CCCCCCCCCCCCC1C=CCC1 (stereo unspecified)
0.311 (active) and 0.959 (inactive): [1]
inactive: locus YBR229C, strain ROT2, stronger effect = lower value 1.01 | locus YCL029C, strain bik1, stronger effect = lower value 0.939 | locus YDL035C, strain GPR1, stronger effect = lower value 0.87 | locus YDL101C, strain DUN1, stronger effect = lower value 0.958 | locus YDL134C, strain PPH21, stronger effect = lower value 0.93 | locus YDL185W, strain tfp1, stronger effect = lower value 1.01 | locus YDR162C, strain NBP2, stronger effect = lower value 0.911 | locus YDR318W, strain mcm21, stronger effect = lower value 0.946 | locus YDR388W, stronger effect = lower value 0.976 | locus YEL061C, strain CIN8, stronger effect = lower value 0.971 | locus YER110C, stronger effect = lower value 1.01 | locus YER167W, strain BCK2, stronger effect = lower value 1.01 | locus YGL078C, strain dbp3, stronger effect = lower value 0.973 | locus YGR135W, strain pre9, stronger effect = lower value 0.953 | locus YGR252W, strain gcn5, stronger effect = lower value 0.78 | locus YHR079C, strain IRE1 (second series), stronger effect = lower value 0.98 | [2] 0.935 | locus YHR094C, strain hxt1, stronger effect = lower value 1 | locus YHR200W, strain rpn10, stronger effect = lower value 1 | locus YIL125W, strain kgd1, stronger effect = lower value 0.99 | locus YIR030C, strain dcg1, stronger effect = lower value 0.998 | locus YJL134W, strain LCB3, stronger effect = lower value 1.02 | locus YJL168C, strain set2, stronger effect = lower value 0.999 | locus YJL187C, strain SWE1 (second series), stronger effect = lower value 0.867 | locus YJR043C, strain POL32, stronger effect = lower value 0.919 | [4] 0.931 | locus YJR075W, strain HOC1, stronger effect = lower value 0.967 | locus YKL009W, strain mrt4, stronger effect = lower value 0.972 | locus YKL068W, stronger effect = lower value 1.01 | locus YKL085W, strain MDH1 (second series), stronger effect = lower value 1.01 | locus YKL085W, strain MDH1, stronger effect = lower value 1.01 | locus YLR058C, strain SHM2, stronger effect = lower value 0.902 | locus YLR102C, strain apc9, stronger effect = lower value 0.998 | [5] 0.995 | locus YLR342W, strain FKS1 (second series), stronger effect = lower value 0.854 | locus YLR371W, strain rom2, stronger effect = lower value 0.992 | locus YML016C, strain PPZ1, stronger effect = lower value 1.03 | locus YML032C, strain rad52, stronger effect = lower value 0.977 | locus YML124C, strain tub3, stronger effect = lower value 0.998 | locus YMR078C, strain ctf18, stronger effect = lower value 1.01 | locus YMR263W, strain SAP30, stronger effect = lower value 0.915 | locus YMR307W, strain GAS1, stronger effect = lower value 1.13 | locus YNL067W, strain RPL9B, stronger effect = lower value 0.933 | [6] 0.903 | locus YNL250W, strain rad50, stronger effect = lower value 1.02 | locus YNL271C, strain bni1, stronger effect = lower value 0.976 | locus YNL298W, strain CLA4, stronger effect = lower value 0.944 | locus YNR052C, strain pop2, stronger effect = lower value 0.988 | locus YOL006C, strain TOP1, stronger effect = lower value 0.764 | locus YOL012C, strain htz1 0.57 | locus YOR061W, strain CKA2, stronger effect = lower value 0.987 | locus YOR069W, strain VPS5, stronger effect = lower value 0.956 | locus YOR136W, strain idh2, stronger effect = lower value 0.976 | [7] 0.954 | locus YOR316C, strain cot1, stronger effect = lower value 0.999 | [8] 1.04 | locus YPR119W, strain clb2, stronger effect = lower value 0.993 | locus YPR141C, strain kar3, stronger effect = lower value 1.01 | locus YPR163C, strain tif3, stronger effect = lower value 0.921 | locus YPR167C, strain met16, stronger effect = lower value 0.989 | strain wtn01, stronger effect = lower value 0.908
0.542 (active) and 0.952 (inactive): [3]
active: locus YBR021W, strain FUR4, stronger effect = lower value 0.186 | locus YDL074C, strain BRE1, stronger effect = lower value 0.653 | locus YDL192W, strain arf1, stronger effect = lower value 0.82 | locus YDR101C, strain arx1, stronger effect = lower value 0.883 | locus YDR502C, strain sam2, stronger effect = lower value 0.917 | locus YER155C, strain BEM2, stronger effect = lower value 0.745 | locus YGL086W, strain mad1, stronger effect = lower value 0.853 | locus YGL248W, strain PDE1, stronger effect = lower value 0.865 | locus YHR129C, strain ARP1, stronger effect = lower value 0.885 | locus YIL066C, strain RNR3, stronger effect = lower value 0.841 | locus YIL073C, strain SPO22, stronger effect = lower value 0.604 | locus YKL190W, strain CNB1, stronger effect = lower value 0.761 | locus YKR001C, strain vps1, stronger effect = lower value 0.337 | locus YLR039C, strain RIC1, stronger effect = lower value 0.422 | locus YLR262C, strain YPT6, stronger effect = lower value 0.476 | locus YLR268W, strain sec22, stronger effect = lower value 0.812 | locus YLR330W, strain CHS5, stronger effect = lower value 0.822 | locus YLR418C, strain cdc73, stronger effect = lower value 0.632 | locus YMR223W, strain ubp8, stronger effect = lower value 0.871 | locus YNL153C, strain GIM3, stronger effect = lower value 0.808 | locus YNL233W, strain BNI4, stronger effect = lower value 0.652 | locus YNL307C, strain MCK1, stronger effect = lower value 0.585 | locus YOL147C, strain pex11, stronger effect = lower value 0.871 | locus YOR144C, strain elg1, stronger effect = lower value 0.901 | locus YOR184W, strain ser1, stronger effect = lower value 0.726
